Out of some 100,000 compounds screened, about 770 (0.77%) were called active. This is one part of a sample in which actives are shown more often than they occur. Rule as the data show it: active = inhibition above about 50%; inactive = the rest.

This test deals with Gag-Pol polyprotein (Human immunodeficiency virus type 1 group M subtype B (isolate HXB2)) (UniProt P04585). Description: RNase H inhibition, HIV 1 Gag Pol polyprotein, FRET biochemical assay, screening (AID 372). To be noted: HIV-1 RT RNase H, FRET RNA/DNA substrate fluorescence; at 10 µM; stronger effect = higher value.
The term inhibition denotes the share of the control response that was lost under treatment. On to `O=[N+]([O-])c1ccc(C2Nc3c(cccc3[N+](=O)[O-])C3C=CCC32)cc1` (stereo unspecified), for which the inhibition was 35% (inactive). Under `CCCCCCCC(=O)NNC(=O)c1cccs1` stands 0% (inactive); under `O=C(NC(=S)Nc1ccc(Cl)c([N+](=O)[O-])c1)c1ccc(-c2ccccc2)cc1`, 13% (inactive). The result for `CCOC(=O)c1c(C)[nH]c(/C=C(/C#N)C(N)=NCc2ccccc2)c1O` reads 11% (inactive). Under `CCOc1nc(Nc2ccc(Cl)cc2)nc(N2CCCCC2)n1` stands 9% (inactive); under `Cc1ccc([N+](=O)[O-])cc1/C=C1/SC(=S)N(c2cccc(C(F)(F)F)c2)C1=O`, 5% (inactive). On to `CCOC(=O)C1=C(C)N=c2s/c(=C\c3ccc(OC)c(Br)c3)c(=O)n2C1c1ccccc1Cl` (stereo unspecified), for which the inhibition is 29% (inactive). Under `COc1ccc(-n2nc3ccc(NC(=O)COc4ccccc4Cl)cc3n2)cc1` stands 32% (inactive). The result for `O=C1/C(=C/c2cccs2)SC(=S)N1CCCC(=O)N(Cc1ccccc1)c1ccccc1` reads 50% (active). On to `O=C(CN1C(=O)c2cccc3cccc(c23)C1=O)OCc1ccc2c(c1)OCO2`, for which the inhibition was 53% (active). The result for `COc1ccc(C(=O)/C=C/NCC(=O)c2ccccc2)cc1` reads 19% (inactive); that for `CCOc1cc(C(=S)N2CCCCC2)ccc1O`, 8% (inactive); that for `CCC(=O)c1cc(Cl)ccc1NC(=O)c1ccc(Br)cc1`, 10% (inactive).

Consider `Cc1cc(C)c(S(=O)(=O)N2CCCC2=O)c(C)c1`, for which the inhibition was 0% (inactive). The result for `Cc1ccc(OCCn2c(=S)[nH]c3ccccc32)cc1` reads 61% (active).

For the compound `O=C1OC(c2ccccc2)=C/C1=C/c1ccc(Cl)cc1`, the inhibition is 7% (inactive).

Take `C=CCN1C(=O)/C(=C\c2ccc(-c3ccc([N+](=O)[O-])cc3)o2)SC1=S`: the inhibition was 4% (inactive).

Turning to `O=C(COc1cccc(Br)c1)N/N=C/c1ccc(Cl)cc1`, the inhibition was 7% (inactive). Regarding `C=CCc1cccc2cc(C(=O)NNC(=O)CC#N)c(=O)oc12`, the inhibition was 54% (active).

In the case of `COc1ccc(/C(C)=N/OCC(=O)N2CCN(C(c3ccccc3)c3ccccc3)CC2)cc1OC`, the inhibition was 51% (active). Under `COc1ccc(C(=O)CSc2nc3sc(C)c(C)c3c(=O)[nH]2)cc1C` stands 44% (inactive). With `O=C(COc1ccc2ccccc2c1)Nc1ccccc1C(=O)Nc1ccccc1`, the inhibition is 54% (active). `CCOC(=O)c1c[nH]c2ccc(Cl)cc2c1=O`: the inhibition is 14% (inactive). The result for `CC(=O)Nc1ccc(N=Cc2cccc(C)c2)cc1` reads 4% (inactive).

For `CC(=O)N/N=C/c1ccc(-c2ccc([N+](=O)[O-])cc2Br)o1`, the inhibition is 13% (inactive). Under `O=C(Nc1ccc(O)cc1)c1ccc2c(c1)C(=O)N(c1cccc(N3C(=O)c4ccc(C(=O)Nc5ccc(O)cc5)cc4C3=O)n1)C2=O` stands 54% (active); under `COc1ccc(-c2csc(NC3OC(=O)c4c3ccc(OC)c4OC)n2)cc1` (stereo unspecified), 20% (inactive). For the compound `CC1=NNC(=O)/C1=C\c1cn(-c2ccccc2)nc1-c1ccc(Br)cc1`, the inhibition is 14% (inactive). On to `CSc1ccc(/C=C2\C(=O)NC(=O)N(c3ccc(Br)c(C)c3)C2=O)cc1`, for which the inhibition is 0% (inactive). The result for `COc1ccc(/C(N)=N/OC(=O)/C=C/c2ccccc2)cc1` reads 15% (inactive); that for `N/C(=C\C(=O)c1ccccc1O)C(F)(F)F`, 8% (inactive); that for `CCN(CC)C(=O)c1sc(NC(=O)c2cc(Cl)ccc2OC)c(C#N)c1C`, 7% (inactive). The result for `COc1ccc(-c2nc3cc(NC(=O)COc4ccc([N+](=O)[O-])cc4)ccc3o2)cc1` reads 55% (active).

For the compound `Cc1ccc2oc(-c3ccc(Cl)c(NC(=S)NC(=O)c4ccc(Cl)cc4)c3)nc2c1`, the inhibition is 48% (inactive). Under `CCc1nnc(NC(=O)Nc2ccc(Cl)cc2)s1` stands 10% (inactive).

Consider `Cc1ccnc(NC(=O)c2cc(-c3ccc(C)c(C)c3)nc3ccccc23)c1`, for which the inhibition was 4% (inactive). For the compound `COc1cc(OC)cc(C(=O)N2CCN(Cc3ccccc3[N+](=O)[O-])CC2)c1`, the inhibition was 6% (inactive). The result for `COc1ccc2oc(=O)c(-c3csc(/N=C/c4ccccc4O)n3)cc2c1` reads 67% (active); that for `O=C(/C=C/c1ccc(-c2ccccc2[N+](=O)[O-])o1)Nc1ccc(-c2nc3ccccc3o2)cc1`, 45% (inactive). Take `O=C(CCCN1C(=O)/C(=C/c2ccccc2Cl)SC1=S)Nc1cccc(F)c1`: the inhibition is 14% (inactive). Take `CCOC(=O)c1cnn2c1NC1=C(CCc3ccccc31)C2C(F)(F)F` (stereo unspecified): the inhibition was 58% (active). The result for `O=C(Nc1ccc2nn(-c3ccc(F)cc3)nc2c1)c1ccc([N+](=O)[O-])cc1` reads 16% (inactive). For the compound `COc1ccccc1CNC(=O)c1cccc(N(C)C)c1`, the inhibition is 56% (active). In the case of `NC1=NC(=O)/C(=C/c2cccc(OS(=O)(=O)c3cccc([N+](=O)[O-])c3)c2)S1`, the inhibition was 3% (inactive). The result for `Cc1ccc(-c2n[nH]c(=S)n2N=Cc2ccc(Cl)c(Cl)c2)cc1` reads 18% (inactive); that for `O=C(Nc1ccccc1C(=O)N1CCCC1)c1ccccc1`, 0% (inactive). Under `CCc1ccc(N2C(=O)/C(=C/c3ccc(I)o3)C(=O)NC2=S)cc1` stands 97% (active); under `Cn1c(SC/C=C/c2ccccc2)nc2sc3c(c2c1=O)CCC3`, 2% (inactive); under `Oc1c(Br)cc(Br)cc1/C=N/Nc1nnc2c(n1)[nH]c1ccccc12`, 2% (inactive). The result for `CCOC(=O)C1=C(O)/C(=C/c2ccc(Br)cc2)SC1=Nc1ccccc1` reads 5% (inactive); that for `COc1ccc(N2C(=O)/C(=C/c3cn(Cc4ccccc4)c4ccccc34)C(=O)NC2=S)cc1`, 15% (inactive).

With `O=C(NC(=S)Nc1cccc(-c2nc3cc(Cl)cc(Cl)c3o2)c1)c1cccc(F)c1`, the inhibition was 58% (active). Regarding `CCc1ccc(N2C(=O)/C(=C/c3ccc(-c4ccc(F)cc4)o3)C(=O)NC2=S)cc1`, the inhibition was 26% (inactive). The result for `CCOc1ccc(N(CC(=O)Nc2ccc(C)c(C)c2)S(C)(=O)=O)cc1` reads 4% (inactive). The result for `Cc1ccc(-c2nc3ccccc3s2)cc1NC(=O)COc1ccccc1` reads 10% (inactive); that for `CCOC(=O)C1=C(C)N=c2s/c(=C\c3ccc(Br)o3)c(=O)n2C1c1ccc(OC)cc1OC` (stereo unspecified), 23% (inactive); that for `CCOc1cc(C(=S)N2CCC(C)CC2)ccc1O`, 50% (active). `CC(C)(C)c1cc(CCC(=O)NCCNC(=O)C(=O)NCCNC(=O)CCc2cc(C(C)(C)C)c(O)c(C(C)(C)C)c2)cc(C(C)(C)C)c1O`: the inhibition was 55% (active). For `Cc1cccc(N2C(=O)c3ccc(-c4nc5ccccc5c(=O)o4)cc3C2=O)c1C`, the inhibition was 10% (inactive).

Regarding `Cc1ccc(-c2nc(N/N=C/c3ccccc3O)c3ccccc3n2)cc1`, the inhibition is 20% (inactive). Take `Nc1cc(=O)[nH]c(SCC(=O)c2ccc(O)c(O)c2)n1`: the inhibition was 8% (inactive). Under `COc1cc(C=C2C(=O)N(C)C(=O)N(C)C2=O)ccc1OCCOc1ccc(C)cc1` stands 11% (inactive); under `Cc1ccc(N=Cc2cc(Br)cc(Br)c2O)c(C)c1`, 4% (inactive). Under `Cc1cccc(-n2c(CCN3C(=O)c4ccccc4C3=O)nc3ccccc3c2=O)n1` stands 14% (inactive); under `CCc1ccc(N2C(=O)NC(=O)/C(=C\c3ccc(I)o3)C2=O)cc1`, 11% (inactive). Under `CCOC(=O)C1=C(c2ccccc2)S/C(=C2/C(=S)C(C)(C)N(C(C)=O)c3ccc(C)cc32)S1` stands 24% (inactive); under `Nc1cccc(-c2nnc(-c3ccccc3)o2)c1`, 3% (inactive).

In the case of `CN1CCN(S(=O)(=O)c2ccc([N+](=O)[O-])cc2)CC1`, the inhibition is 0% (inactive). The result for `O=[N+]([O-])c1cc(Cl)c(-c2ccco2)c(Cl)c1` reads 57% (active). Under `COCCCNC(=O)CN(c1ccc(OC)cc1OC)S(C)(=O)=O` stands 9% (inactive); under `O=S(=O)(Nc1nc2ccccc2s1)c1cccc2cccnc12`, 8% (inactive); under `O=C1/C(=C/c2cccnc2)SC(=S)N1c1cccc(F)c1`, 3% (inactive). In the case of `O=C(NC(=S)Nc1cccc(-c2nc3cc(Cl)ccc3o2)c1)c1ccc(Br)cc1`, the inhibition was 9% (inactive). Regarding `CCOC(=O)C1=C(C)N=c2s/c(=C\c3ccc(O)c(OC)c3)c(=O)n2C1c1cc(OC)ccc1OC` (stereo unspecified), the inhibition was 0% (inactive). Regarding `Cc1cc(C)c(NC(=O)COc2ccccc2[N+](=O)[O-])c(C)c1`, the inhibition is 5% (inactive). As to `Cc1ccc(-n2nc3cc(C)c(NC(=O)c4cc(Cl)ccc4Cl)cc3n2)cc1`, the inhibition is 5% (inactive).

With `O=C(Sc1nnnn1-c1ccccc1)c1ccccc1Br`, the inhibition is 0% (inactive).

For the compound `CCOc1cc(C=C2C(=O)NC(=O)NC2=O)ccc1OS(=O)(=O)c1ccc(C)cc1`, the inhibition is 17% (inactive). Under `CC(=O)Nc1ccc(C(=O)NCc2ccco2)cc1` stands 57% (active).

For `CC1=C(C#N)C(c2ccccc2C(F)(F)F)C2=C(CCCC2=O)N1` (stereo unspecified), the inhibition is 12% (inactive). The result for `O=C(CSc1nc2ccccc2s1)NNC(=S)Nc1ccc(Cl)cc1` reads 65% (active). As for `COc1ccc(OC)c(CNCc2ccc3c(c2)OCO3)c1`, the inhibition is 6% (inactive). The result for `Cc1ccc(OCCOc2cccc(/C=C3/SC(=S)NC3=O)c2)cc1` reads 56% (active); that for `O=C(CCCN1C(=O)c2cccc3cccc(c23)C1=O)N1CCCCC1`, 29% (inactive). Under `Cc1ccccc1OCC(=O)Nc1cccc(-c2nc3cc(Cl)ccc3o2)c1C` stands 15% (inactive); under `COc1ccc(-c2nn(-c3ccccc3)cc2/C=N/NS(=O)(=O)c2ccccc2)cc1`, 15% (inactive). Under `Cc1cc(Cl)ccc1OC(=O)c1ccc(Cl)cc1` stands 51% (active); under `COC(=O)c1cccc(NC(=O)CC(=O)c2ccccc2)c1`, 0% (inactive); under `CC1=NN(c2ccc(S(N)(=O)=O)cc2)C(=O)/C1=C\c1ccc(-c2ccc(C(=O)OC(C)C)cc2)o1`, 25% (inactive). Consider `CCOC(=O)C1=c2s/c(=C\c3ccc(O)cc3)c(=O)n2C(N)=C(C#N)C1c1ccc(O)cc1` (stereo unspecified), for which the inhibition was 67% (active). Under `C=CCOc1ccccc1/C=N/NC(=O)c1cccc(I)c1` stands 10% (inactive); under `CCOC(=O)c1ccc2[nH]c(C)c(C/C=C(/C)Cl)c(=O)c2c1`, 0% (inactive). With `O=C(/C=C/c1ccc2c(c1)OCO2)Nc1ccccn1`, the inhibition was 6% (inactive). Under `Cc1cc(OS(C)(=O)=O)c2c(-c3ccccc3)cc(=O)oc2c1` stands 19% (inactive). The result for `O=C(COc1ccc(Br)cc1Cl)Nc1ccc2c(c1)OCCO2` reads 50% (active); that for `Cc1ccc(NC(=O)/C=C/c2cccc(C(F)(F)F)c2)cc1`, 12% (inactive). The result for `CSC1=C(C#N)C(c2ccc(Cl)cc2)C(C(C)=O)=C(C)N1` (stereo unspecified) reads 2% (inactive); that for `O=S(=O)(NC1CCCCCCC1)c1ccc(F)cc1`, 7% (inactive). For the compound `CC1=NN(c2cccc(C(=O)O)c2)C(=O)/C1=C\c1ccc(-c2ccc([N+](=O)[O-])cc2)o1`, the inhibition is 7% (inactive). With `O=C1NC(=O)N(Cc2ccccc2)C(=O)/C1=C/c1ccc(-c2cccc([N+](=O)[O-])c2)o1`, the inhibition is 38% (inactive). With `COc1ccc(/C=C2\C(=O)NC(=O)N(c3ccccc3)C2=O)cc1I`, the inhibition is 39% (inactive). The result for `CCN(CC)c1ccc(C=Nc2ccccc2C(=O)Nc2ccccc2)c(O)c1` reads 5% (inactive); that for `Cc1ccc2oc(-c3ccc(NC(=O)COc4ccc(Br)cc4)cc3)nc2c1`, 59% (active); that for `Cn1c(/C=C/c2ccc(Br)cc2)c([N+](=O)[O-])c(=O)n(C)c1=O`, 6% (inactive). The result for `Clc1ccc(CN2CCN(/N=C/c3ccc(-c4ccccc4)cc3)CC2)cc1` reads 8% (inactive). The result for `Cc1ccc(-c2nc3cc(Cl)ccc3o2)cc1NC(=O)Cc1ccccc1` reads 55% (active).

The record behind these values is PubChem BioAssay AID372 (MTDP, 2006).
